Source: PubChem BioAssay AID504444 (National Center for Advancing Translational Sciences (NCATS), 2011)
Hit rate of the full screen: of about 360,000 compounds, about 7,500 (2.1%) were called active. A call without a number means that no potency is given here. Roughly 20% stayed inconclusive and do not appear here. Calls follow the shape of the dose curve; as a rule, active = well fitted inhibition curve with a large enough effect; inconclusive = small, poorly fitted or top-dose-only effect, or effect the other way; inactive = flat fitted curve, though single readings scatter. The sample as a whole holds a higher share of actives than the screen did.

assay: Nrf2 qHTS screen for inhibitors; settings: A549 ARE-Fluc reporter, luciferase luminescence, 18-24 h; series mostly up to 46 µM; also: nearly all actives have a fitted effect of over 60% in size
Source text: NIH Molecular Libraries Probe Production Network [MLPCN]
NIH Chemical Genomics Center [NCGC]
Assay Provider: Shyam Biswal, Johns Hopkins University
Nrf2 is a transcription factor that maintains cellular redox homoestasis and protects cells from xenobiotics. Nrf2 binds to the antioxidant response element (ARE) to induce gene expression of a broad spectrum of genes that encode for antioxidants. […] Finding a small molecule that act as an inhibitor of Nrf2 function would represent a novel therapeutic target that could lead to improvement in survival of patients undergoing chemo- and/or radio- therapy.
This is the Nrf2 activity measured in the luminescent read.
1. Shibata, T., et al., Genetic Alteration of Keap1 Confers Constitutive Nrf2 Activation and Resistance to Chemotherapy in Gallbladder Cancer. Gastroenterology, 2008.
2. Sjoblom, T., et al., The consensus coding sequences of human breast and colorectal cancers. Science, 2006. 314(5797): p. 268-74.
NCGC Assay Protocol Summary:
A concentration-response assay was performed with A549 ARE_Fluc cells which are suspended in 5% FBS OPTI-MEM. Five uL were dispensed into 1536-well white TC-treated plate using the Kalypsys dispenser to achieve a density of 5000 cells/well in all columns except column 1. The plate is incubated at 37deg C at 5% CO2 for 2 hours before 23 nL of compounds are added with the Kalypsys pin tool equipped with a 1,536-pin array containing 10-nL slotted pins (FP1S10, 0.457-mm diameter, 50.8 mm long; V&P Scientific). The control compounds Budesonide and Staurosporine are both added at a concentration of 2mM and Budesonide is also added as a 1:10 titration, starting at 200uM, to achieve dose-response. After an 18-24 hour incubation at 37deg C at 5% CO2, 5ul of medium is added to column 1. Afterwards 1ul of 5x of CellTiter-Fluor (Promega) is added to every well. The plate is then incubated at 37deg C at 5% CO2 for 30 minutes before they are read on the ViewLux (Perkin Elmer) for a fluorescent read Ex=405(10)/Em=525(10) for a 3 second exposure, 2x binning, and high gain. Then 3 uL of 3x BugLite is dispensed into all wells and the plate is incubated at ambient room temperature for 15 minutes. Afterwards another ViewLux read is performed using the clear filter to get a luminescent read with the settings of 40 second exposure, 2x binning, and high gain. Cytotoxicity is assessed through the first fluorescent read and then biochemical activity against Nrf2 is measured in the luminescent read.
Potency is read from the fitted curve at half-maximal effect.

SMILES | Potency
Cc1ccc(N2CCN(C3=NC(=O)/C(=C\c4cccs4)S3)CC2)cc1 | inactive
CC(=O)OC1CCC2C3CCC4=C(CC(F)C(=O)C4)C3CCC12C (stereo not drawn) | inactive
COc1ccc(C(=O)C[n+]2ccc(N)c(C)c2C)cc1 | 5.8 µM (active)
COc1cccc(C(=O)Nc2ccc3oc(-c4ccc5ccccc5c4)nc3c2)c1 | inactive
O=[N+]([O-])c1ccc(S(=O)(=O)N2CCN(c3nc(-c4ccccc4)nc4ccccc34)CC2)cc1 | inactive
COc1ccc(C/C(C)=N/NC(=O)c2ccncc2)cc1 | inactive
COc1ccc(NC(=O)CN(C)C(=O)c2cccc(S(=O)(=O)N3CCN(c4ccccc4)CC3)c2)cc1 | 16.4 µM (active)
CC(Nc1ccc([N+](=O)[O-])cc1[N+](=O)[O-])c1ccccc1 (stereo not drawn) | inactive
Cc1cccc(C(C)C)c1NC(=O)C(NS(=O)(=O)c1cccc2nsnc12)c1ccccc1 (stereo not drawn) | inactive
CSCCC(NC(=O)c1ccccc1)C(=O)N1CCN(Cc2ccc(Cl)cc2)CC1 (stereo not drawn) | inactive
Cc1ccc(NC(=O)CN(C)C(=O)c2cccc(S(=O)(=O)N3CCCC3)c2)cc1 | inactive
NC(=O)c1sc2nc3c(c(-c4ccccc4)c2c1N)CCC3 | 9.2 µM (active)
Cc1ccc(S(=O)(=O)NCC2CCC(C(=O)N3CCOCC3)CC2)cc1 (stereo not drawn) | inactive
COc1ccccc1N1CCN(c2ccc(=O)n(CC(=O)NCc3ccc(OC(C)C)cc3)n2)CC1 | inactive
O=C(NCC1CCCCC1)NCC1CCCCC1 | inactive
CN(C)c1ccc(-n2cccc2/C=C2/SC(=Nc3ccc(F)cc3)NC2=O)cc1 | inactive
COc1cccc(NS(=O)(=O)c2ccc(-c3coc(C)n3)cc2)c1 | inactive
C=CCNC(=O)c1ccccc1NC(=O)c1ccc(Cl)c(S(=O)(=O)Nc2cccc(C)c2C)c1 | 9.2 µM (active)
CC1CC(C)(C)n2c(O)c(N=NC(N)=S)c3cccc1c32 (stereo not drawn) | 14.6 µM (active)
O=S(=O)(c1cccc(C(F)(F)F)c1)N1CCN(c2nc(-c3cccs3)nc3ccccc23)CC1 | inactive
O=C(Nc1nc2c(F)cc(F)cc2s1)C1COc2ccccc2O1 (stereo not drawn) | inactive

SMILES | Potency
CCN1/C(=C/C(=S)Nc2ccccc2)Sc2ccccc21 | 6.51 µM (active)
O=C(NCCCc1ccccc1)c1ccc2c(c1)sc1nc(-c3ccc(F)cc3)cn12 | inactive
O=C(N/N=C/c1ccccn1)c1cccnc1 | inactive
Cc1ccc(NS(=O)(=O)c2cc3c(cc2Br)NC(=O)CO3)cc1C | inactive
CC(C)NC(=O)Nc1cccc2c1O[C@H](CN(C)S(=O)(=O)c1cccs1)[C@@H](C)CN([C@H](C)CO)C2=O | inactive
Cc1ccc(C)c(S(=O)(=O)N2CCN(C(=O)Nc3ccccc3)CC2)c1 | inactive
Cc1cc(=O)n2[nH]c(-c3cccc(Cl)c3)cc2n1 | inactive
COc1cc(/C=C(\C#N)c2nc3ccccc3[nH]2)ccc1O | inactive
CC1CCCCN1S(=O)(=O)c1ccc(S(=O)(=O)N(CC(=O)Nc2ccccc2)Cc2cccs2)cc1 (stereo not drawn) | inactive
COc1ccc(CNC(=O)COc2ccccc2C(=O)c2cnn(-c3ccccc3)c2)cc1OC | inactive
CCOc1ccc(NC(=O)CN(C)C(=O)c2cccc(S(=O)(=O)N3CCCC3)c2)cc1OCC | inactive
Cc1ccccc1-n1c(=O)c2ccccc2n(Cc2ccc(F)cc2)c1=O | inactive
Cc1c(Cl)cccc1NC(=O)CCS(=O)(=O)c1ccc2c(c1)oc(=O)n2C | inactive
Cc1ccccc1NC(=O)Cn1c(=O)n(CCc2ccccc2)c(=O)c2ccccc21 | inactive
O/N=C(\C[n+]1ccccc1)c1ccc(Br)cc1 | 3.66 µM (active)
Oc1ccc(Br)cc1C1C=C(c2ccc3c(c2)OCO3)NC(c2ccc(Cl)cc2)N1 (stereo not drawn) | inactive
COc1cc2c(C(=O)O)c(C)n(C)c2c2ccccc12 | inactive
C=Cc1ccc(Cn2c(C(=O)O)c(CNC3CCCC3)c3ccc(C)cc32)cc1 | inactive
Cc1cccc(C(=O)OCC(=O)NC(C)C2CC3CCC2C3)c1O (stereo not drawn) | inactive
Cc1cccc(NC(=O)CSc2nc(-c3ccco3)cc(C(F)(F)F)n2)c1C | inactive
O=C(CCCn1c(SCC(=O)c2ccccc2)nc2ccccc2c1=O)NCC1CCCO1 (stereo not drawn) | inactive

SMILES | Potency
Cc1ccc(-c2nn(CCC(=O)Nc3ccc(OC(F)(F)F)cc3)c(=O)c3ccccc23)cc1 | inactive
COc1ccccc1N1CC(C(=O)Nc2ccc(S(=O)(=O)N3CCOCC3)cc2)CC1=O (stereo not drawn) | inactive
COc1ccccc1N(CCOc1ccccc1)S(=O)(=O)c1ccccc1 | inactive
CN(C)c1ccc(/C=N\S(=O)(=O)c2ccccc2)cc1 | inactive
CC(C)(CNC(=O)c1ccc(Cl)c(S(=O)(=O)N2CCc3ccccc3C2)c1)N1CCOCC1 | 13 µM (active)
COc1ccc(N2CCN(C(=O)CSCc3nc(-c4ccccc4Cl)oc3C)CC2)cc1 | 1.84 µM (active)
Cc1cc2nnc(SCC(=O)N3CCN(c4ccccc4)CC3)n2c(N)n1 | inactive
O=C(CN1CCN(C(=S)NC2CCCC2)CC1)Nc1ccc(Oc2ccccc2)cc1 | 16.4 µM (active)
Cc1ccc(C)c(N2CCN(Cc3nnc(-c4ccccc4)o3)CC2)c1 | inactive
Cc1ccc(C(=O)OCC(=O)NCc2cc(C)c(O)c(C)c2)cc1S(=O)(=O)N1CCCCC1 | inactive
Cc1c(C(=O)Nc2cccc(S(=O)(=O)N3CCOCC3)c2)oc2ccccc12 | inactive
CCc1cc2c(cc3c(=O)n(CC(=O)NCc4cccc(Cl)c4)nc(CC)n32)s1 | inactive
Cc1ccc(-c2nn(CCC(=O)Nc3ccc(Cl)c(Cl)c3)c(=O)c3ccccc23)cc1 | inactive
CCOC(=O)c1ccc(NC(=O)C2CC(=O)NC(=Nc3ccc(C)c(C)c3)S2)cc1 (stereo not drawn) | inactive
Cc1ccc(NC(=O)CCCNC(=O)c2ccc(Cl)cc2)cc1S(=O)(=O)N1CCOCC1 | inactive
CCOc1ccc(Nc2nc3c(S(=O)(=O)c4cccc(Cl)c4)nnn3c3ccsc23)cc1 | 14.6 µM (active)
Cc1ccc(S(=O)(=O)N2C[C@@H]3CCCC[C@@H]3[C@@H](C)[C@H]2c2cn(Cc3ccccc3)c3ccc(F)cc23)cc1 | 2.91 µM (active)
COc1ccc(-c2noc(CCC(=O)N3CCN(c4cccc(C)c4)CC3)n2)cc1 | inactive
Cc1ccccc1C(=O)O | inactive
Cc1c(CN2CC[C@@H](N3CCN(c4ccccn4)CC3)[C@H](O)C2)[nH]c2ccc(F)cc12 | inactive
O=C(c1cncc(Br)c1)N1CCN(c2ccc([N+](=O)[O-])cc2)CC1 | inactive
